The list is not random: actives were taken first. Their share in the collection is about 3.5%.
BoNT A protease: BoNT/A light chain protease inhibitors, primary screen, biochemical, flow cytometry, MLPCN library. Botulinum neurotoxin type A light chain protease (Clostridium botulinum A str. ATCC 3502). multiplex microsphere protease substrate cleavage. inhibition, % at 10 µM. 360,000 tested, 0.17% active. AID 588499, 2011
Autofluor counter: counter-screen for toxin protease inhibitors: compound fluorescence. compound autofluorescence counterscreen, microsphere flow cytometry; hits give high values. fluorescence intensity (concentration not given with the values). 360,000 tested, 3.1% active. AID 624483; in the data active means fluorescence intensity above about 16000; inconclusive means no clear call, values can overlap the other calls
BoNT-F LC inh: BoNT/F light chain protease inhibitors, primary screen, biochemical, flow cytometry, MLPCN library | Multiplex microsphere protease cleavage assay | inhibition, % at 10 µM | 360,000 tested, 0.22% active | AID 588497, 2011; in the data active means inhibition above about 35%, passing the limit was not always enough; inconclusive means no clear call, values can overlap the other calls
Anthrax LF prot: Bacillus anthracis LF protease inhibitors, primary screen, biochemical, multiplex microsphere, MLPCN library; Lethal factor (Bacillus anthracis), P15917; multiplex microsphere protease cleavage assay; inhibition, % at 10 µM; 360,000 tested, 0.12% active; AID 588501, 2011
Of the large screens only hits and unclear results are named; the others gave an inactive call. Unless noted, no stated cut-off is given here; in the data, active means inhibition above about 30%; inconclusive means no clear call, values can overlap the other calls; inactive means below that.

Cn1c(=O)c2nc(NCc3ccccc3)sc2n(C)c1=O	none
COC(=O)C1=C(C)NC(C)=C(C(=O)OC)C1c1cn(-c2ccccc2)nc1-c1ccco1	Autofluor counter 16749
CCN(CC)CCN1C(=O)C2C(C(=O)Nc3ccc(C(C)C)cc3)C3C=CC2(O3)C1C(=O)NC1CCCCC1 (centres undefined)	none
COC(=O)CN(C(=S)Nc1ccc(F)cc1)C1CC(=O)N(c2ccc(OC)cc2)C1=O (centres undefined)	BoNT A protease inconclusive, Autofluor counter 22916
CC(C)c1ccccc1N1CC(C(=O)O)CC1=O (centres undefined)	Autofluor counter 21241
CCCCN1C(=O)c2ccccc2C1C(=O)NC1CCCC1 (centres undefined)	Autofluor counter 22700
CCOc1cc(C(=O)NCc2ccc(-c3nc4ccccc4o3)cc2)cc(OCC)c1OCC	Autofluor counter 16439
CC1(C)CC(=O)C=C(NNC(=O)c2ccccc2O)C1	Autofluor counter 16377
C=CCn1c(O)c(C(C)=NCCc2ccccc2)c(=O)[nH]c1=O	none
CSC1=C(C#N)C(=O)NC(c2ccc(Cl)cc2)S1 (centres undefined)	BoNT-F LC inh inconclusive
Cc1ccccc1C(=O)Nc1c(C)[nH]c(=O)[nH]c1=O	none
CC1(C)C(C=C(Cl)Cl)C1C(=O)N1CCN(c2ccccc2)CC1 (centres undefined)	Autofluor counter 22705
O=C(O)CCCN1C(=O)/C(=C\c2ccco2)SC1=S	none
O=S(=O)(c1ccccc1)[C@@]1(c2ccccc2)C[C@@H]2ON=C(c3cccc(-c4ccccc4)c3)[C@@H]2C1	none
CCOC(=O)CSc1nc2cc(C(=O)N3CCC(C(N)=O)CC3)ccc2c(=O)n1-c1ccccc1	Autofluor counter 21305
Cn1c(=O)c2c(ncn2Cc2ccc(Cl)c(Cl)c2)n(C)c1=O	BoNT A protease inconclusive, Autofluor counter 19612
CC(=O)NCCn1c(SCC(=O)NCCC2=CCCCC2)nc2ccccc2c1=O	Autofluor counter 24653
Cn1ncc(Cl)c1C(=O)NCC1CCCO1 (centres undefined)	none
CC(C)(O)C1=NOC(c2ccccc2)C1 (centres undefined)	Autofluor counter 16732
COc1cccc(C(=O)Cn2c(N3CCOCC3)nc3c2c(=O)n(C)c(=O)n3C)c1	Autofluor counter 16198
CCOC(=O)C1CCCN(C(=O)CSCc2ccccc2)C1 (centres undefined)	none
c1ccc(Cn2nnc3c(NCCN4CCOCC4)ncnc32)cc1	Autofluor counter 22975
CS(=O)(=O)N(CC(=O)Nc1ccc(Br)cc1)C1CCCCC1	BoNT A protease inconclusive, BoNT-F LC inh inconclusive
CCCCCn1c(N)c(-c2nc3ccccc3s2)c2c([N+](=O)[O-])nn(CC)c(=O)c21	Autofluor counter 17846
CC(=O)c1cccc(NS(=O)(=O)c2cc(OCC(N)=O)c(C)cc2Cl)c1	Autofluor counter 19294
O=C(CCl)NCc1c(Cl)cccc1-n1cccc1	Autofluor counter 22575
COCc1cn(-c2nc3ccccc3s2)nn1	none
C=CCOc1ccccc1/C=N/O	BoNT A protease inconclusive, Autofluor counter 24314
Cc1nn(-c2ccccc2)c(C)c1/C=N/N1CCN(c2ccccn2)CC1	none
Cn1c(-c2ccc(C=O)s2)nc2c3ccccc3c3ccccc3c21	BoNT A protease 79, BoNT-F LC inh 40, Anthrax LF prot 48
COC(=O)c1c(-c2c(Cl)cccc2Cl)noc1C(=O)NNC(=O)N(C)C	none
CCOc1ccc(NC(=O)CN(C2CCCCC2)S(C)(=O)=O)cc1	BoNT A protease inconclusive, Autofluor counter 22520
Cc1cc(Cl)ccc1NNC(=O)c1c(C)noc1C	BoNT-F LC inh inconclusive
COC(=O)/C=C(\C)NC(=O)c1cccs1	Autofluor counter 18031
CCCN(C(=O)c1cccc(S(=O)(=O)N2CCCc3ccccc32)c1)C1CCS(=O)(=O)C1 (centres undefined)	none
COC(=O)c1cc(C(=O)NCc2ccc3c(c2)OCO3)cc([N+](=O)[O-])c1	BoNT A protease inconclusive, BoNT-F LC inh inconclusive
O=C(Nc1ccc(F)cc1)c1cnc(-c2ccccc2)nc1-c1ccccc1	BoNT A protease inconclusive, Autofluor counter 18660
CC(C)(C)C1CCN2CCCC(c3ccccc3)(C1)C2=O (centres undefined)	none
CC(C)C1C(=O)N(Cc2cn(CCC3OCCCO3)nn2)CCS(=O)(=O)N1Cc1ccc(-c2ccc(Cl)c(Cl)c2)cc1 (centres undefined)	none
O=S(=O)(Cc1ccccc1)c1cnc2ccccc2n1	none
CC(NC(=O)c1ccc(F)cc1)c1nc2ccccc2n1Cc1ccccc1F (centres undefined)	Autofluor counter 26278
O=C1CC(=O)CC(c2ccccc2)C1	none

Screening results: PubChem, NMMLSC
